IL1B NFkB inh: blocks IL-1B driven NFkB nuclear translocation in HUVEC cells | HUVEC IL-1B NFkB p65 nuclear translocation imaging | inhibition, % at 2 µM | hit rate 0.43% among 94,000 | AID 796;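 active = inhibition above about 30% together with a positive call from visual inspection of the well image, limit read from the data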;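 also: nuclear over cytoplasmic p65 intensity ratio measured by imaging; 0% = IL-1B stimulated DMSO wells and 100% = unstimulated DMSO wells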
IL1B cytotox: toxic to HUVEC cells under IL-1B stimulation; HUVEC cell count loss, Hoechst imaging, IL-1B stimulated; cell count reduction, % at 2 µM; hit rate 0.41% among 94,000; AID 845;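 active = cell count reduction more than 3 SD above the screen-wide mean, cut at about 70% in these data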;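 also: normalized per plate to untreated control cells as the no-loss baseline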
INS promoter inh: TRM-6 insulin promoter activity inhibition | inhibition, % at 2 µM | TRM-6 cells (human fetal islet line), insulin promoter-eGFP reporter, imaging; reporter expression induced with tamoxifen | hit rate 0.9% among 130,000 | AID 1273;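 active = inhibition above the mean plus 3 SD, with well images judged a real hit on visual review, cut at about 60% in these data, passing the limit was not always enough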
NFkB transloc pot: enhances IL-1B driven NFkB nuclear translocation. activation, % at 2 µM. hit rate 0.3% among 94,000. HUVEC IL-1B NFkB p65 nuclear translocation imaging;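 active = activation above 40%, about the mean plus 3 SD, also judged a hit on visual image review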;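 also: percent activation is computed from the nuclear over cytoplasmic p65 intensity ratio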
Active calls of the source: *; nt = not tested or not shown. Only some compounds are listed: those with a hit (about 1.3% of all), similar ones and a draw of the others.

SMILES	IL1B NFkB inh	IL1B cytotox	INS promoter inh	NFkB transloc pot
C=C(C)C1CC=C(C)/C(=N/NC(=O)c2ccc(NC(=O)CCC)cc2)C1 (stereo unspecified)	-2.2	12.1	83.3*	2.2
CC1CCN(C(=O)CSc2nnc(Cc3cccn3C)n2-c2ccc(F)cc2)CC1	nt	nt	71.4*	nt
CCCN(Cc1cc2cccc(C)c2[nH]c1=O)C(=O)c1cccc(OC)c1	94.8*	91.7*	-28.6	-94.8
Cc1cccc(N2CCN(C(=O)CN3C(=O)C4CC=CCC4C3=O)CC2)c1C (stereo unspecified)	nt	nt	0.0	nt
Cc1ccc(C(=O)/C=C/c2ccc(-c3ccc(C)cc3)o2)cc1	nt	nt	34.5	nt
CCOC(=O)c1ccc(NC(=S)NCCCN2CCOCC2)cc1	nt	nt	-80.0	nt
Cc1ccc(OC(C)c2nnc(N)s2)cc1Cl (stereo unspecified)	97.3*	92.1*	23.7	-97.3
CC(C)(C)NC(NC(=O)Cc1ccccc1)C(Cl)(Cl)Cl (stereo unspecified)	-0.7	-129.2	-64.5	0.7
O=C(Oc1ccc2c(=O)c(Oc3ccc4ccccc4c3)coc2c1)c1cncc(Br)c1	-36.2	-3.2	nt	36.2
CCCn1c(CCc2ccccc2)nnc1SCC(=O)N1CCOCC1	-5.0	-5.1	78.1*	5.0
Oc1cccc(C(O)CNCc2ccc(OCc3ccc(Cl)cc3Cl)cc2)c1 (stereo unspecified)	nt	nt	0.0	nt
CCOc1nc(NC(=O)NS(=O)(=O)Oc2cccc(Cl)c2)nc(-c2ccccc2)n1	nt	nt	77.8*	nt
Cc1ccc(CNC(=O)CCC(=O)c2cccs2)cc1	-21.8	-4.1	nt	21.8
CCSc1nc(C)c(CC)c(C)c1C(N)=O	34.0*	-0.9	-192.3	-34.0
CCOC(=O)c1oc2c(c1C)/C(=N/O)CCC2	-20.2	-35.5	87.5*	20.2
C=C(C)C1CC=C(C)/C(=N/NC(=O)c2ccc(NC(=O)CC)cc2)C1 (stereo unspecified)	8.2	-9.8	-35.1	-8.2
CNC(=O)c1nc(C)n(-c2cc(Cl)ccc2Cl)n1	-22.5	-65.2	nt	22.5
CCCC(=O)Nc1sc2c(c1C(=O)OCC)CC(C)(C)OC2	nt	nt	75.0*	nt
c1ccc(CNc2nc(-c3cccs3)nc3ccccc23)nc1	nt	nt	91.7*	nt
Cc1ccc(S(=O)(=O)N2CCN(C(=O)N(C)C)CC2)cc1	nt	nt	-33.3	nt
Cn1c(=O)c2c(SCCN3CCOCC3)nc(C3CCCC3)nc2n(C)c1=O	nt	nt	9.1	nt
O=C(O)C1CCN(C(=O)c2ccco2)CC1	nt	nt	-76.9	nt
CCC(=NC(C)c1ccccc1)c1c(O)n(C)c(=O)n(C)c1=O (stereo unspecified)	-7.8	-14.0	81.1*	7.8
CCCC(=O)Nc1ccc(NC(=O)C2CC2)cn1	-7.7	13.0	-43.2	7.7
CCCCS(=O)(=O)Nc1ccc2ncn(C)c(=O)c2c1	-2.9	72.2*	-23.1	2.9
SMILES	IL1B NFkB inh	IL1B cytotox	INS promoter inh	NFkB transloc pot
C=CCNc1ncnc2c1[nH]c1ccc(Cl)cc12	5.5	-98.3	93.1*	-5.5
O=C(c1ccc(-n2cnnn2)cc1)N(C1CCCCC1)C1CCCCC1	nt	nt	40.0	nt
O=C(COc1ccc(/C=N/NS(=O)(=O)c2ccccc2)cc1)Nc1ccc(F)cc1	-9.7	84.3*	13.3	-95.0
CCOC(=O)/C(C#N)=c1/s/c(=C2\C=Cc3ccccc3N2CC)c(=O)n1CC	3.9	-28.2	9.7	-3.9
CCCC(=O)Nc1nnc(CCOC)s1	nt	nt	-43.3	nt
CC(C)C(=O)Nc1ccc2c(c1)nc1n2CCSC1	1.4	-11.5	75.7*	-1.4
COc1ccc(OC(C)c2nnc(N)s2)cc1 (stereo unspecified)	nt	nt	17.6	nt
CCOC(=O)c1cnc(SCCc2ccccc2)nc1N	-6.2	-14.2	-30.8	6.2
Cc1nc(-c2ccc(NS(C)(=O)=O)cc2)cs1	-4.1	8.0	73.3*	4.1
CCOc1ccc(N2C(=O)CC(N3CCN(c4ccc(C(=O)c5ccncc5)cc4)CC3)C2=O)cc1 (stereo unspecified)	-2.0	-8.7	27.0	2.0
Cc1ccc(/C=N/Nc2ccc3c(C(F)(F)F)cc(C(F)(F)F)nc3n2)cc1	-15.7	0.5	71.4*	15.7
CCOC(=O)CC(NC(=O)Cn1nnc(-c2ccccc2F)n1)c1ccccc1Cl (stereo unspecified)	nt	nt	27.3	nt
Cc1c(/C=C/C(=O)c2ccc(Cl)s2)cnn1C	-9.7	8.2	75.0*	9.7
Cc1noc2ncc(C(=O)c3cc(F)ccc3O)cc12	-29.7	93.3*	40.0	29.7
COc1cccc(C2C3=C(N=c4s/c(=C\c5ccccc5O)c(=O)n42)c2ccccc2CC3)c1OC (stereo unspecified)	nt	nt	35.0	nt
C=CCNc1ncnc2c1[nH]c1ccccc12	-30.3	-33.8	56.2	30.3
Cc1nn(CCCC(=O)Nc2c(F)cc(F)cc2Br)c(C)c1[N+](=O)[O-]	nt	nt	-94.1	nt
Nc1nnc(CCOc2ccccc2Cl)s1	61.2*	-148.5	-54.3	-61.2
COc1ccccc1N1CCN(C(=O)c2n[nH]c3ccccc23)CC1	nt	nt	75.0*	nt
COc1ccc(C(=O)Nc2ccc(-c3ccc(NC(=O)c4ccc(OC)cc4)c(OC)c3)cc2OC)cc1	nt	nt	27.6	nt
CCOc1ccc(Nc2nc(Nc3ccc(O)cc3)nc(C)c2[N+](=O)[O-])cc1	nt	nt	-13.3	nt
COC(=O)c1cc(=O)nc2sccn12	-42.3	-33.3	7.1	42.3*
CCCCNC(=O)CCn1nc(-c2ccccc2)ccc1=O	-52.8	-4.2	21.4	52.8*
CCC(=O)N1C(C(=O)O)CSC1c1ccc(OC)cc1 (stereo unspecified)	-15.3	-132.9	nt	15.3
O=C1c2ccccc2CN1CCNS(=O)(=O)c1ccc(Cl)cc1	98.4*	92.0*	13.2	-98.4
SMILES	IL1B NFkB inh	IL1B cytotox	INS promoter inh	NFkB transloc pot
C[C@H](NC(=O)c1ccccc1Cl)C(=O)NCc1cccs1	nt	nt	7.1	nt
CCCCN(C)CCCNC(=O)CCn1nc(-c2ccccc2)ccc1=O	-34.1	14.4	-26.7	34.1
O=C(CSc1nnc(Cc2cc(=O)[nH]c(=O)[nH]2)n1-c1ccccc1)NCC1CCCO1 (stereo unspecified)	14.7	92.8*	-16.7	-14.7
Cc1nn(C)c(C)c1S(=O)(=O)N1CCC(C(=O)NCC2COc3ccccc3O2)CC1 (stereo unspecified)	-41.6	-6.0	nt	41.6*
O=C(NCCCn1ccnc1)C(Cc1ccc([N+](=O)[O-])cc1)N1C(=O)c2ccccc2C1=O (stereo unspecified)	-7.1	48.2	51.4	7.1
COc1ccccc1C1C(C(C)=O)=C(C)N=c2s/c(=C\c3cc(OC)c(OC)c(OC)c3)c(=O)n21 (stereo unspecified)	98.3*	83.7*	36.8	-98.3
CCOC(=O)c1sc2cc([N+](=O)[O-])cc(SCC(=O)OC)c2c1N	-50.7	9.0	-67.6	50.7*
CC(NC(=O)c1ccccc1Cl)C(=O)O (stereo unspecified)	-66.6	4.9	nt	66.6*
Cc1cc(NC(=O)c2ccc3c(c2)OCCO3)no1	nt	nt	-61.3	nt
C=CCNC(=O)/C(=C/c1cccc([N+](=O)[O-])c1)NC(=O)c1ccccc1	nt	nt	-50.0	nt
COc1ccccc1C(=O)Oc1cc(N)n(S(=O)(=O)c2ccc(C)cc2)n1	-2.2	-12.4	78.6*	2.2
O=C(OCn1ncc(Cl)c(Cl)c1=O)c1ccc(F)cc1	93.2*	28.8	-242.9	-93.2
O=C(Nc1cccc2cccnc12)c1cccnc1	-30.1	-4.1	-168.8	30.1
O=C(OCn1ncc(Cl)c(Cl)c1=O)c1ccccc1Cl	90.3*	-6.4	-178.6	-90.3
CCOC(=O)N1N=C(c2ccccc2)CC1(O)C(C)(F)F (stereo unspecified)	nt	nt	73.7*	nt
C/C(=N\NC(=O)c1ccn(C)n1)c1ccc(NC(=O)C2CCCC2)cc1	nt	nt	71.4*	nt
